# Results as given in PubChem BioAssay AID2061321 (National Center for Advancing Translational Sciences (NCATS), 2025).
# Results filed as inconclusive are left out. Active and inactive are the calls of the source. The call rests on the fitted dose curve; in most records, active means well fitted inhibition curve with a large enough effect; inconclusive means small, poorly fitted or top-dose-only effect; inactive means flat fitted curve, though single readings scatter. Non-standard residues stand in square brackets, D forms with d. Residues, ends and D or L forms follow the SMILES beside them. *: point of attachment. Dolaproine = CO[C@@H]([C@@H]1CCCN1)[C@@H](C)C(=O)O; Dil = CC[C@H](C)[C@H](NC)[C@@H](CC(=O)O)OC; NMe2Val = CC(C)[C@@H](C(=O)*)N(C)C
# Experiment: Identification of antibody-drug conjugate (ADC) payloads which are substrates of ATP-binding cassette drug efflux transporters: ABCG2-H460 cell line
# Conditions: H460 MX20 (ABCG2) viability, CellTiter-Glo, 48 h
# From the text: Antibody-drug conjugates (ADCs) feature an antibody recognizing a specific protein joined to a potent toxic payload. Numerous antibody-drug conjugates have received FDA approval; however, clinical resistance arises. Resistance mechanisms include decreased expression or mutation of the antibody target, impaired payload release, or increased expression of ATP-binding cassette (ABC) efflux transporters associated with multidrug resistance. We therefore sought to characterize the interaction of ABC multidrug transporters with ADC payloads. We performed a high-throughput screen with 27 common ADC payloads using cells lines expressing ABC transporters P-glycoprotein (P-gp, encoded by ABCB1) or ABCG2 (encoded by ABCG2). Confirmatory assays were also performed using cells transfected to express P-gp, ABCG2, or MRP1 (encoded by ABCC1). Several commonly used ADC payloads were substrates of P-gp, including calicheamicin gamma1, monomethyl auristatin E, DM1, and DM4. All the pyrrolobenzodiazepines tested - SJG136, SGD-1882, SG2057, and SG3199 - were substrates of P-gp, ABCG2, and MRP1. […] These findings highlight the risk of transporter-mediated resistance with certain ADC payloads and underscore the importance of selecting payloads that evade ABC transporter recognition in future ADC development.
# HEK-293 cells were transfected with empty vector (pcDNA) or vector containing the human ABCB1 (MDR-19), ABCG2 (R-5), or ABCC1 gene (MRP1) and were maintained in EMEM with 2 mg/mL G418 added to maintain transporter expression. The HeLa derivative KB-3-1 and the P-gp overexpressing KB-8-5-11 subline were maintained in DMEM; KB-8-5-11 additionally received 100 ng/mL colchicine. H460 parental cells were obtained from the Division of Cancer Treatment and Diagnosis Tumor Repository, National Cancer Institute at Frederick, MD and were cultured in RPMI. The ABCG2 expressing subline H460 MX20 was generated by selecting H460 cells in 20 nM mitoxantrone. Media in all cases was supplemented with 10% FBS and 1% penicillin-streptomycin. We explored 27 common ADC payloads, in two orthogonal, paired cell line sets-a drug selected and transfected set for each transporter--to identify substrates of the ABC transporters P-gp and ABCG2. Compounds were sourced from Levena Biopharma (San Diego, CA), Selleck Chem (Houston, TX), ChemieTek (Indianapolis, IN), or Microsource Discovery Systems (Gaylordsville, CT). Screening was performed as previously described. Briefly, cells were plated at a density of 500 cells/well in 1536 well plates with compounds added using a 1536-head pin tool (Kalypsys, San Diego CA). Cells were incubated with cytotoxic drugs and processed with CellTiter Glo reagent (Promega, Madison, WI) to determine viability after 48 hours. P-gp substrates were identified by comparing compound activity between paired sets of low-expressing (sensitive) and over-expressing (resistant) cell lines.
row,SMILES,Potency
1,COc1cc2cc(C(=O)N3C[C@@H](CCl)c4c3cc(O)c3ccccc43)[nH]c2c(OC)c1OC,1.1 nM (active)
2,CC[C@@]1(O)C(=O)OCc2c1cc1n(c2=O)Cc2cc3ccccc3nc2-1,9.5 nM (active)
3,CC[C@H](C)[C@@H]([C@@H](CC(=O)N1CCC[C@H]1[C@H](OC)[C@@H](C)C(=O)N[C@@H](Cc1ccccc1)C(=O)O)OC)N(C)C(=O)[C@@H](NC(=O)[C@H](C(C)C)N(C)C)C(C)C (NMe2Val-V[Dil][Dolaproine]F-OH),42.3 nM (active)
4,COc1cccc2c1C(=O)c1c(O)c3c(c(O)c1C2=O)C[C@@](O)(C(=O)CO)CC3OC1CC(N2CCOC(OC)C2)C(O)C(C)O1 (stereo partly specified),3 nM (active)
5,CC[C@H](C)[C@@H]([C@@H](CC(=O)N1CCC[C@H]1[C@H](OC)[C@@H](C)C(=O)N[C@H](C)[C@@H](O)c1ccccc1)OC)N(C)C(=O)[C@@H](NC(=O)[C@H](C(C)C)N(C)C)C(C)C,1.3 nM (active)
6,CC[C@H](C)[C@@H]1NC(=O)CNC(=O)[C@H]2Cc3c([nH]c4cc(O)ccc34)S(=O)C[C@H](NC(=O)CNC1=O)C(=O)N[C@@H](CC(N)=O)C(=O)N1C[C@H](O)C[C@H]1C(=O)N[C@@H]([C@@H](C)[C@@H](O)CO)C(=O)N2 (stereo partly specified),948 nM (active)
